Assay results as given in PubChem BioAssay (EPA / NIEHS).
The source made the active and inactive calls. How the source made its calls: active means hit-call score of the fitted dose curve at least 0.9, where 1 is the maximum; inactive means score below 0.9.

Tests used:
[1] = ATG_M_61_CIS: Attagene CIS-FACTORIAL HepG2 Assay for M61 Transcription Factor (Internal Marker) (AID 2282937); conditions: HepG2 Attagene CIS-FACTORIAL M61 internal marker reporter; actives raise or lower the signal
How it was run: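 Endogenous transcription factor activity in HepG2 is read through transiently transfected cis-element reporter units. After 24 h dosing, RNA undergoes reverse transcription, PCR and primer extension with 6-FAM before capillary electrophoresis; DMSO-referenced bidirectional fit.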

[2] = ATG_EGR_CIS: Attagene CIS-FACTORIAL HepG2 Assay for human Early Growth Response 1 (EGR1) (AID 2282938); conditions: HepG2 Attagene CIS-FACTORIAL EGR reporter mRNA; actives raise or lower the signal
How it was run: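 Activity is taken as induction or loss of reporter mRNA versus DMSO, fitted bidirectionally. Transcripts from cis-regulated reporter units in transiently transfected HepG2 were measured after 24 h by RT-PCR with capillary electrophoresis.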

[3] = ATG_Ets_CIS: Attagene CIS-FACTORIAL HepG2 Assay for human Erythroblast Transformation Specific (ETS) (AID 2282941); conditions: HepG2 ETS cis-reporter transcription, actives raise or lower the signal
How it was run: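 RT-PCR/capillary electrophoresis fluorescence read-out of reporter mRNA; HepG2 transient multi-reporter transfection; 24 h compound exposure; gain or loss of signal fitted bidirectionally relative to DMSO.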

[4] = ATG_GATA_CIS: Attagene CIS-FACTORIAL HepG2 Assay for human GATA Binding Protein (AID 2282944); conditions: HepG2 GATA cis-element reporter, Attagene multiplex mRNA; actives raise or lower the signal
How it was run: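 Endogenous transcription factor activity was captured through cis-promoter-driven reporters in transfected HepG2 cells. After 24 h exposure, reporter transcripts were quantified by RT-PCR with fluorescent capillary electrophoresis, and responses fitted both directions against DMSO.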

[5] = ATG_GLI_CIS: Attagene CIS-FACTORIAL HepG2 Assay for human Zinc Finger Protein GLI1 (AID 2282945); conditions: HepG2, Attagene cis-factorial reporter mRNA, GLI element; actives raise or lower the signal
How it was run: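 HepG2 cells transiently transfected with cis-promoter multiplexed reporter units report endogenous transcription factor activity. After 24 h chemical exposure, reporter mRNA was quantified by RT-PCR, 6-FAM labelling, HpaI digestion and capillary electrophoresis, with bidirectional fitting against DMSO.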

[6] = biological target: Bile acid receptor (Homo sapiens) (UniProt Q96RI1); assay: ATG_IR1_CIS: Attagene CIS-FACTORIAL HepG2 Assay for human Nuclear Receptor Subfamily 1 Group H Member 4 (NR1H4), IR1 submotif (AID 2282946); conditions: IR1 reporter transcription, actives raise or lower the signal
How it was run: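 Readout: reporter transcript levels by RT-PCR with fluorescent capillary electrophoresis, from HepG2 cells transiently transfected with multiplexed cis-regulated reporters and dosed 24 h. Gain- or loss-of-signal fitted versus DMSO negative control.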

[7] = ATG_GRE_CIS: Attagene CIS-FACTORIAL HepG2 Assay for human Glucocorticoid Response Elements (GRE) (AID 2282947); conditions: HepG2 GRE cis-reporter, Attagene multiplex mRNA; actives raise or lower the signal
How it was run: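 Cells (HepG2) bearing transfected cis-promoter reporter transcription units were treated with chemical for 24 hours. Reporter mRNA was measured via RT-PCR with capillary electrophoresis, and activity was fitted in both directions relative to DMSO.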

[8] = ATG_ISRE_CIS: Attagene CIS-FACTORIAL HepG2 Assay for human Interferon Regulatory Factor 1 (IRF1) binding to an Interferon-Stimulated Response Element (ISRE) (AID 2282948); conditions: HepG2 ISRE cis-reporter (Attagene), mRNA transcription readout; actives raise or lower the signal
How it was run: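 Read-out: fluorescent RT-PCR products resolved by capillary electrophoresis, reporting endogenous transcription factor activity via ISRE-driven reporter mRNA in transfected HepG2 cells dosed for 24 h; gain or loss fitted relative to DMSO.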

[9] = ATG_M_32_CIS: Attagene CIS-FACTORIAL HepG2 Assay for M32 Transcription Factor (Internal Marker) (AID 2282949); conditions: HepG2 Attagene cis-factorial M32 reporter, mRNA; actives raise or lower the signal;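 further: background control marker of the multiplexed CIS panel rather than a real target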
How it was run: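 HepG2 transfectants (cis-regulated reporter transcription units) dosed 24 h. Reporter mRNA by RT-PCR plus CE, analysed as gain or loss relative to DMSO.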

[10] = ATG_M_06_CIS: Attagene CIS-FACTORIAL HepG2 Assay for M06 Transcription Factor (Internal Marker) (AID 2282950); conditions: HepG2 Attagene CIS-FACTORIAL M06 internal marker reporter; actives raise or lower the signal
How it was run: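 Steps: transfect HepG2 with multiplexed cis-element reporter constructs; dose chemical 24 h; extract RNA with DNase treatment; reverse-transcribe, PCR-amplify, 6-FAM label, HpaI digest; separate fragments by capillary electrophoresis. Activity fitted both directions versus DMSO.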

[11] = biological target: Hypoxia-inducible factor 1-alpha (Homo sapiens) (UniProt Q16665); assay: ATG_HIF1a_CIS: Attagene CIS-FACTORIAL HepG2 Assay for human Hypoxia Inducible Factor 1 (HIF1A) (AID 2282951); conditions: HepG2 Attagene cis-factorial HIF1a reporter transcription; actives raise or lower the signal
How it was run: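 Fluorescence intensity of capillary-separated, 6-FAM-labelled reporter amplicons gives mRNA induction in HepG2 cells carrying transfected cis-promoter reporter units; cells exposed 24 h, responses fitted up or down from DMSO.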

[12] = biological target: Hepatocyte nuclear factor 6 (Homo sapiens) (UniProt Q9UBC0); assay: ATG_HNF6_CIS: Attagene CIS-FACTORIAL HepG2 Assay for human Hepatocyte Nuclear Factor 6 (HNF6) (AID 2282952); conditions: HepG2 Attagene cis-factorial HNF6 reporter transcription; actives raise or lower the signal
How it was run: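 First, HepG2 cells were transfected with the multiplexed cis reporter library and dosed with chemical for 24 h. Next, RNA was reverse-transcribed, PCR-amplified and fluorescently labelled. Finally, HpaI-digested fragments were read by capillary electrophoresis.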

[13] = biological target: Heat shock factor protein 1 (Homo sapiens) (UniProt Q00613); assay: ATG_HSE_CIS: Attagene CIS-FACTORIAL HepG2 Assay for human Heat Shock Transcription Factor 1 (HSE) (AID 2282953); conditions: HepG2 HSE cis-reporter, Attagene RNA transcription; actives raise or lower the signal
How it was run: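 Cells were transfected with cis-element-driven reporter constructs, dosed for 24 h, then total RNA was reverse-transcribed and reporter cDNA amplified, FAM-labelled and digested with HpaI. Fragments were resolved by capillary electrophoresis; gain or loss was fitted against DMSO.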

[14] = ATG_MRE_CIS: Attagene CIS-FACTORIAL HepG2 Assay for human Metal Responsive Element (MRE) (AID 2282954); conditions: HepG2 MRE cis-reporter transcription, Attagene multiplex; actives raise or lower the signal
How it was run: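 Cells were transfected with cis-promoter reporter transcription units, then dosed for 24 h. RNA was reverse-transcribed, amplified, fluorescently labelled and resolved by capillary electrophoresis, and activity was fitted in both directions relative to DMSO.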

[15] = ATG_PBREM_CIS: Attagene CIS-FACTORIAL HepG2 Assay for human Phenobarbital-responsive Enhancer Module (PBREM) (AID 2282955); conditions: HepG2 PBREM cis-reporter, Attagene multiplexed transcription; actives raise or lower the signal
How it was run: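 Cells were transfected with cis-element reporter units and treated for 24 h, after which RNA was extracted and reporter transcripts measured by RT-PCR and capillary electrophoresis.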

[16] = ATG_ERE_CIS: Attagene CIS-FACTORIAL HepG2 Assay for Estrogen Response Element (ERE) (AID 2282940); conditions: HepG2 ERE cis-reporter, Attagene RNA transcript; actives raise or lower the signal
How it was run: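 Cells used were human hepatoma HepG2, transfected with multiple reporter transcription units under cis-regulatory promoters. Reporter mRNA, read 24 h post-dosing via fluorescent RT-PCR products on capillary electrophoresis, was fitted bidirectionally relative to DMSO.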

[17] = ATG_M_19_CIS: Attagene CIS-FACTORIAL HepG2 Assay for M19 Transcription Factor (Internal Marker) (AID 2282939); conditions: HepG2 Attagene CIS-FACTORIAL M19 internal marker reporter; actives raise or lower the signal
How it was run: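 Background-control endpoint from a multiplexed HepG2 reporter panel. Cells carrying cis-regulated reporter constructs are treated 24 h, then reporter transcripts are amplified, fluorescently labelled and sized by capillary electrophoresis. DMSO defines baseline.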

[18] = biological target: Hepatocyte nuclear factor 3-beta (Homo sapiens) (UniProt Q9Y261); assay: ATG_FoxA2_CIS: Attagene CIS-FACTORIAL HepG2 Assay for human Forkhead box A2 (FOXA2) (AID 2282942); conditions: HepG2 cis-reporter transcription factor activity, 24 h; actives raise or lower the signal
How it was run: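 Reporter transcript induction is measured by fluorescence after capillary electrophoresis of RT-PCR products from HepG2 cells exposed 24 h. Cis-regulated reporter units report endogenous factor activity; curves fitted both directions against DMSO.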

[19] = ATG_FoxO_CIS: Attagene CIS-FACTORIAL HepG2 Assay for human Forkhead box O (FoxO) (AID 2282943); conditions: HepG2 Attagene cis-reporter, FoxO element, mRNA; actives raise or lower the signal
How it was run: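 Values reflect reporter mRNA induction or loss in HepG2 cells 24 h post-dosing, fitted bidirectionally with DMSO as negative control and baseline. Detection used RT-PCR and fluorescence capillary electrophoresis.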

Measured: AC50

Sequence of Bile acid receptor (Homo sapiens) (Q96RI1 whole entry, looked up): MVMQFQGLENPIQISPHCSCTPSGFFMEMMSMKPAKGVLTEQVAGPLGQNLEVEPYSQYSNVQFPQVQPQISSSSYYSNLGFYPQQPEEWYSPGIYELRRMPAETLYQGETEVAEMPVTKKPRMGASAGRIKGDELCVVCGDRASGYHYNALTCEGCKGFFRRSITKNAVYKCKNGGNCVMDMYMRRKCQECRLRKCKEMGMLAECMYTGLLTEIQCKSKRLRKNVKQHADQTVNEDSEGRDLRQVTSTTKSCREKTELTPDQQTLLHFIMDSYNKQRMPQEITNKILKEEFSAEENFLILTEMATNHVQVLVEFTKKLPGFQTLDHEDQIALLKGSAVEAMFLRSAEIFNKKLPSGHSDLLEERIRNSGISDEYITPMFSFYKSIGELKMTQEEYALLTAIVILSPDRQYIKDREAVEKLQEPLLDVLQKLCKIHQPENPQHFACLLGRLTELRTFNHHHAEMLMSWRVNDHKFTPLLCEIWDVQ
Sequence of Heat shock factor protein 1 (Homo sapiens) (Q00613 whole entry, looked up, the tested form may be a part): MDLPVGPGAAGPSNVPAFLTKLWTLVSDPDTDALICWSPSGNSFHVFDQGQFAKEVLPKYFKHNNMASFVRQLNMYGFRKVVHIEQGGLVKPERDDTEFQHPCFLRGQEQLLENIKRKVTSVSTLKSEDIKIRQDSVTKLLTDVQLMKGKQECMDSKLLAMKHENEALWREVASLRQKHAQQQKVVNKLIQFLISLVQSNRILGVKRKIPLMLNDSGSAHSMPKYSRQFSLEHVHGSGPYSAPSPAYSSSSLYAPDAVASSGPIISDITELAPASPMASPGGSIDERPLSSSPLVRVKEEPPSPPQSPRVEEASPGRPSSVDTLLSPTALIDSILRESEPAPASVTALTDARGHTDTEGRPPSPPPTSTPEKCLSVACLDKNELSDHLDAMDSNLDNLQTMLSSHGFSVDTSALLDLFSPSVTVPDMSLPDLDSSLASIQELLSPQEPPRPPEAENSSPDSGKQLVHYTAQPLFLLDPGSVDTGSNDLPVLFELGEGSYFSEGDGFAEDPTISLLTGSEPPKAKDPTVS
Sequence of Hepatocyte nuclear factor 3-beta (Homo sapiens) (Q9Y261 whole entry, looked up): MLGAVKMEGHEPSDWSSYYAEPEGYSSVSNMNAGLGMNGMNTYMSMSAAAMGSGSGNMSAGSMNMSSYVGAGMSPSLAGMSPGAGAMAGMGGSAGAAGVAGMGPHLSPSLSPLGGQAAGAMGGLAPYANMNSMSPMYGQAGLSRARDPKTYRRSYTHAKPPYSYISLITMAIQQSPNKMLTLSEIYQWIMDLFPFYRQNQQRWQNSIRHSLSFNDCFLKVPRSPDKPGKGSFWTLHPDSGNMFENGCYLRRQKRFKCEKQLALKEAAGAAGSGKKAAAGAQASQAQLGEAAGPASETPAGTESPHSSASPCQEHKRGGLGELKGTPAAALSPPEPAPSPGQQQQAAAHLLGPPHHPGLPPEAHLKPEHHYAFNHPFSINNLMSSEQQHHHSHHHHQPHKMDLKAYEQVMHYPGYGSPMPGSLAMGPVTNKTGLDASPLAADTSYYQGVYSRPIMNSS
Sequence of Hypoxia-inducible factor 1-alpha (Homo sapiens) (Q16665 whole entry, looked up): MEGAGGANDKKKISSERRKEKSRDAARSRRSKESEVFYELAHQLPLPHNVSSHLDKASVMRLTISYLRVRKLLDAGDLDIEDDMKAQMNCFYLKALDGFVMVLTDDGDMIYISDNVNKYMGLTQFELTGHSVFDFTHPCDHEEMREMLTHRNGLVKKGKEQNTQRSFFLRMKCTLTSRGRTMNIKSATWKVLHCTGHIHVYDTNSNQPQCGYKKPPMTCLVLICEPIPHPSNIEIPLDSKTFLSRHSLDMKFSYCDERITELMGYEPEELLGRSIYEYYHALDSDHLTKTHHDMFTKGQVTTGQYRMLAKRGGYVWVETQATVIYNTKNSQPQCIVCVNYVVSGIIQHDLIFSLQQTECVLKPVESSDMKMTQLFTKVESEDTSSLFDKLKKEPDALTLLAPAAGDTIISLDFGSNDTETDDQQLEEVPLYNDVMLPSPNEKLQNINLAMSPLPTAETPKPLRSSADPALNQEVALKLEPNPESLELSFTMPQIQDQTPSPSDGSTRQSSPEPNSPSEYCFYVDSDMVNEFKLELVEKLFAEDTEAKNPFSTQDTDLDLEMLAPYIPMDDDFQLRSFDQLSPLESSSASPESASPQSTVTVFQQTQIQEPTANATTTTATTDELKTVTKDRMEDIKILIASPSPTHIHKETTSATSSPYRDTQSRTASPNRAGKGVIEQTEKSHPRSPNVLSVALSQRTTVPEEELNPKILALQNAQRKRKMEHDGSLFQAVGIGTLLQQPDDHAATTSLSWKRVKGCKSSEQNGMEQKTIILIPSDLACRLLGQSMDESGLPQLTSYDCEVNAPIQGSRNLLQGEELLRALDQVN
Sequence of Hepatocyte nuclear factor 6 (Homo sapiens) (Q9UBC0 whole entry, looked up, the tested form may be a part): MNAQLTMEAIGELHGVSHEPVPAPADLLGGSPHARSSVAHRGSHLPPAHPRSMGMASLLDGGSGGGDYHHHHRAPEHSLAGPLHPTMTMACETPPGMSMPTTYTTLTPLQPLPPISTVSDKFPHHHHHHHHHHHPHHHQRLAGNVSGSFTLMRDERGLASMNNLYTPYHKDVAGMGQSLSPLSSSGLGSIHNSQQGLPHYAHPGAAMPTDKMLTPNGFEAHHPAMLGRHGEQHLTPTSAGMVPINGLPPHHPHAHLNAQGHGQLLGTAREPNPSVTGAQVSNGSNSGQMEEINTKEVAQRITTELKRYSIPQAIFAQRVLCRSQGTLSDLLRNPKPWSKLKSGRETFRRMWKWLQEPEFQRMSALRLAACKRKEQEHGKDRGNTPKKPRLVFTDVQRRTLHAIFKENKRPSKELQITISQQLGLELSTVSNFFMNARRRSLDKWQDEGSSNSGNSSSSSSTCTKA

CCc1cc(SCc2sc(-c3ccc(C(F)(F)F)cc3)nc2CN2CCN(c3ccc(OC)cc3)CC2)ccc1OCC(=O)O
active: [2] 15.8 µM | [6] 3.93 µM | [8] 14 µM | [11] 15.3 µM | [13] 18.1 µM | [14] 8.53 µM | [15] 17 µM
not listed: [16] | [17] | [18] | [19]
inactive: all other assays above

CC(C)=CCCC(C)=CC=O
active: [2] 100 µM | [16] 100 µM | [14] 100 µM
not listed: [6] | [11] | [17] | [18] | [19]
inactive: all other assays above

CC[C@H]1OC(=O)[C@H](C)[C@@H](O[C@H]2C[C@@](C)(OC)[C@@H](O)[C@H](C)O2)[C@H](C)[C@@H](O[C@@H]2O[C@H](C)C[C@H](N(C)C)[C@H]2O)[C@](C)(O)C[C@@H](C)C(=O)[C@H](C)[C@@H](O)[C@]1(C)O
not listed: [6] | [7] | [11] | [16] | [18] | [19]
inactive: all other assays above

Oc1ccc2c(c1)-c1ccccc1C2
active: [2] 38.6 µM | [6] 1.3 µM | [8] 100 µM | [13] 26.5 µM | [15] 59.6 µM
not listed: [14] | [16] | [17] | [19]
inactive: all other assays above

CN(C)c1ccc(Cc2ccc(N(C)C)cc2)cc1
active: [2] 25.6 µM
not listed: [11] | [14] | [15] | [16] | [19]
inactive: all other assays above

CC1=CC(=O)CC(C)(C)C1
not listed: [6] | [13] | [14] | [15] | [16] | [17] | [18] | [19]
inactive: all other assays above

O=C(O)CC(O)C(=O)O (stereo unspecified)
not listed: [6] | [7] | [11] | [15] | [16] | [18]
inactive: all other assays above

CCOC(=O)c1ccc(C2CCC(NC[C@H](O)COc3ccc(O)c(NS(C)(=O)=O)c3)CC2)cc1 (stereo partly specified)
inactive: [1] | [3] | [18] | [9] | [10] | [12]
active: [2] 56.8 µM | [19] 53.5 µM | [4] 48.8 µM | [5] 59.6 µM | [6] 53.2 µM | [7] 53.8 µM | [8] 51.5 µM | [11] 7.81 µM | [13] 61.8 µM | [14] 55 µM

Nc1nc2ncc(CNc3ccc(C(=O)N[C@@H](CCC(=O)O)C(=O)O)cc3)nc2c(=O)[nH]1
not listed: [6] | [11] | [16] | [17] | [18]
inactive: all other assays above

CCNc1ccccc1
active: [11] 59.4 µM
not listed: [7] | [16]
inactive: all other assays above

CC/C(=C\C(=N/O)C(N)=O)C(C)[N+](=O)[O-] (stereo unspecified)
not listed: [6] | [11] | [15] | [18] | [19]
inactive: all other assays above
